Tests used:
Assay in all cases: protein binding microarray; high values mean tight binding
Settings in all cases: dsDNA, one strand shown
RELARELA (p65 homodimer) = RELARELA (p65 homodimer) (Homo sapiens, UniProt Q04206 1-307)
p50p50 homodimer = p50p50 homodimer (Homo sapiens, UniProt P19838 7-356)
p52p52 homodimer = biological target: T1, p52p52 homodimer (Homo sapiens, UniProt Q00653 4-332)
T1 sequence: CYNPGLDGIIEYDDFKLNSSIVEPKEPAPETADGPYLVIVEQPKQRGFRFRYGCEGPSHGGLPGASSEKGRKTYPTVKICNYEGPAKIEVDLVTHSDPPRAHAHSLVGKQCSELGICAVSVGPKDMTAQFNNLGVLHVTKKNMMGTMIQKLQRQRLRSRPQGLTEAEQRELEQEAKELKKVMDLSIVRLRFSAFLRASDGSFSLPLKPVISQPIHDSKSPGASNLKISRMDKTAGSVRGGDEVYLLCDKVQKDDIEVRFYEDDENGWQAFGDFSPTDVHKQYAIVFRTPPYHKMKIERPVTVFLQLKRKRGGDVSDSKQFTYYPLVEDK

[1] = biological target: RELA (p65) subunit of heterodimer;p50 subunit (Homo sapiens;Homo sapiens, UniProt Q04206;P19838 1-307;7-356)
[2] = biological target: RELA (p65) subunit of heterodimer;p52 subunit (Homo sapiens;Homo sapiens, UniProt Q04206;Q00653 1-307;4-332)
RELB subunit;p50 subunit = RELB subunit;p50 subunit (Homo sapiens;Homo sapiens, UniProt Q01201;P19838 120-401;7-356)
RELB subunit;p52 subunit = biological target: T2, RELB subunit;p52 subunit (Homo sapiens;Homo sapiens, UniProt Q01201;Q00653 120-401;4-332)
T2 sequence 1: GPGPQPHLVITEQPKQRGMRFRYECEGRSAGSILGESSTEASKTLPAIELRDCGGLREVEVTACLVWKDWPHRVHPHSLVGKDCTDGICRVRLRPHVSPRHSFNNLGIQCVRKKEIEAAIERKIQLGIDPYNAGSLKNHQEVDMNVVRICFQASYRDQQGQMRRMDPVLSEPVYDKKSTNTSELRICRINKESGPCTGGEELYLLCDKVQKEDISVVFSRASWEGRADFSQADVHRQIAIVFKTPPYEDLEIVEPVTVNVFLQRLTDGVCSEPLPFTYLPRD
T2 sequence 2: T1 sequence

[3] = biological target: C-Rel subunit;p50 subunit (Homo sapiens;Homo sapiens, UniProt Q04864;P19838 1-285;7-356)
[4] = biological target: T3, C-Rel subunit;p52 subunit (Homo sapiens;Homo sapiens, UniProt Q04864;Q00653 1-285;4-332)
T3 sequence 1: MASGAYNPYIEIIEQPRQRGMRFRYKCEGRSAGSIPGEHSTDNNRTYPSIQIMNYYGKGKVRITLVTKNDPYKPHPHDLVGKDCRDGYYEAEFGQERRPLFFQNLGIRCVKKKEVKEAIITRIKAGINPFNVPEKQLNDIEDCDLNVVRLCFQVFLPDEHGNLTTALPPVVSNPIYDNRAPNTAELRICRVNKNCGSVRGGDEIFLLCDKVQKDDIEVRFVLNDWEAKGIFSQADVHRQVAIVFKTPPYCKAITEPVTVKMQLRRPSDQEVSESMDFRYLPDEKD
T3 sequence 2: T1 sequence

Chain of RELA (p65) subunit of heterodimer;p50 subunit (Q04206 1-307, chain 1 of 2): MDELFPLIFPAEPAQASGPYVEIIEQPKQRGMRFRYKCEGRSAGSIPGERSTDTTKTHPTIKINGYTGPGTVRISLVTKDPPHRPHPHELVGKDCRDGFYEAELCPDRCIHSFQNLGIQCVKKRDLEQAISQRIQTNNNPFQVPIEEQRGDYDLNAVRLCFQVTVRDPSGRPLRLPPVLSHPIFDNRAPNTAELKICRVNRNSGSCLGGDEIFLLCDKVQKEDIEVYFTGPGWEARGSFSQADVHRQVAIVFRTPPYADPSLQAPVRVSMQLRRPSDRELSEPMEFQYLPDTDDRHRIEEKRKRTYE
Chain of RELA (p65) subunit of heterodimer;p50 subunit (P19838 7-356, chain 2 of 2): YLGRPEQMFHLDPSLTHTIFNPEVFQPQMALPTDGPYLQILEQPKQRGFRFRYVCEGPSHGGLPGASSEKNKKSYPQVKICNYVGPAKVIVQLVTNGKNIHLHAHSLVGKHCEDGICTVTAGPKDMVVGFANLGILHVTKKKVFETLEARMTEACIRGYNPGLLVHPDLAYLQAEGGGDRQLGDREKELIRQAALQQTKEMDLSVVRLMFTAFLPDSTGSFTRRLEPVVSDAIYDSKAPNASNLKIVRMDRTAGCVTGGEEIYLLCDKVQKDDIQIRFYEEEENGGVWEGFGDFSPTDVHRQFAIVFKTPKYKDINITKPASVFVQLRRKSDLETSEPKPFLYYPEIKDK
Chain of RELARELA (p65 homodimer) (Q04206 1-307): as the sequence (Q04206 1-307, chain 1 of 2) above
Chain of p50p50 homodimer (P19838 7-356): as the sequence (P19838 7-356, chain 2 of 2) above

Sequence | binding signal (RELARELA (p65 homodimer)) [z-score] | binding signal (p50p50 homodimer) [z-score] | binding signal (p52p52 homodimer) [z-score] | binding signal [1] [z-score] | binding signal [2] [z-score] | binding signal (RELB subunit;p50 subunit) [z-score] | binding signal (RELB subunit;p52 subunit) [z-score] | binding signal [3] [z-score] | binding signal [4] [z-score]
AAGGTAGCCCC | -0.468 | 0.424 | 0.109 | -0.162 | 0 | 0.152 | 0.184 | 0.249 | 0.217
AGAAAATCCCT | 1.08 | 1.27 | 1.8 | 1.28 | 1.37 | 1.49 | 1.61 | 1.12 | 1.62
GAAGTTGTCCT | -0.136 | -1.05 | -0.601 | -0.859 | -0.716 | -0.826 | -0.62 | -0.931 | -0.642
GAGAGGGTCCC | -0.00134 | -0.361 | -0.132 | -0.312 | -0.187 | -0.0754 | -0.109 | -0.406 | -0.351
AAAGTGCCCCC | 0.331 | 1.09 | 0.518 | 0.793 | 0.904 | 0.839 | 1.17 | 0.964 | 0.619
CAATAACTCCC | 0.145 | 0.702 | 0.0211 | 0.38 | -0.231 | 0.426 | -0.00688 | 0.223 | -0.12
GGAAATGTCCC | 1.93 | 0.902 | 1.14 | 1.27 | 1.05 | 0.938 | 0.986 | 0.9 | 0.975
CAAGAGGTCCC | 1.23 | -0.219 | 0.0202 | -0.152 | -0.417 | 0.271 | 0.113 | -0.21 | -0.201
AAAGTTCTCCT | 0.015 | -1.02 | -0.659 | -0.601 | -0.834 | -0.944 | -0.822 | -0.841 | -0.771
AGGTGCACCCC | -0.368 | 0.235 | 0.492 | 0.0923 | 0.549 | 0.107 | 0.61 | -0.0192 | 0.815
GGGTTCCTCCT | -0.196 | -1.42 | -0.584 | -0.636 | -0.6 | -0.937 | -0.638 | -0.934 | -0.467
CGATATTTCCT | 0.574 | -0.558 | -0.405 | -0.302 | -0.495 | -0.725 | -0.422 | -0.166 | -0.154
CAGAGCTCCCC | -0.432 | -0.0564 | -0.163 | 0.0392 | -0.211 | 0.161 | -0.0377 | 0.0629 | -0.215
CAATGCACCCT | -0.473 | -0.555 | -0.333 | -0.616 | -0.779 | -0.601 | -0.639 | -1 | -0.653
CGATAAGCCCC | -0.417 | 0.756 | 0.22 | 0.383 | 0.238 | 0.334 | 0.409 | 0.25 | 0.31
CAGTTCTTCCC | 1.2 | -0.0833 | -0.0924 | 0.385 | 0.0986 | -0.231 | -0.179 | 0.641 | 0.366
AAAGTGGTCCC | -0.237 | 0.456 | 0.16 | -0.319 | -0.267 | 0.24 | -0.0596 | -0.25 | -0.422
CGGGTGCCCCC | -0.0899 | 0.777 | 0.373 | 0.794 | 0.707 | 0.779 | 1.05 | 0.974 | 0.84
CAGAAAATCCC | 1.82 | 0.978 | 1.18 | 0.992 | 1.13 | 0.966 | 1.04 | 0.902 | 1.19
GGGTACCTCCC | -0.276 | 0.39 | 1.06 | 0.436 | 0.843 | 0.429 | 0.437 | 0.243 | 0.556
CAAGTTGTCCC | 0.644 | 0.614 | 0.469 | 0.421 | 0.267 | 0.826 | 0.446 | 0.778 | 0.251
AGAAGTCCCCC | 0.863 | 1.4 | 1.58 | 1.97 | 1.75 | 2.05 | 2.01 | 1.53 | 1.63
CAATTATCCCC | 0.4 | 1.12 | 1.04 | 1.31 | 1.12 | 1.3 | 1.33 | 1.2 | 0.884
CAAGGTTCCCC | 0.544 | 1.15 | 1.29 | 1.68 | 1.31 | 1.5 | 1.58 | 1.36 | 1.06
GGATGAACCCT | -0.273 | -1.25 | -0.595 | -0.588 | -0.76 | -0.936 | -0.814 | -1.23 | -0.571
AGAGACACCCC | -0.871 | -0.237 | -0.229 | -0.459 | -0.359 | -0.257 | 0.00668 | -0.227 | -0.484
CAATGGGCCCC | -0.62 | -0.565 | -0.242 | -0.699 | -0.472 | -0.379 | -0.185 | -0.565 | -0.638
GAAAGTTCCCT | 0.999 | 1.15 | 1.11 | 1.12 | 1.03 | 0.985 | 0.987 | 0.705 | 0.73
AAAAGCACCCC | -0.281 | 0.833 | 0.946 | 0.86 | 1.12 | 0.711 | 0.952 | 0.423 | 0.69
CGAGACGTCCT | -0.768 | -1.33 | -0.73 | -1.16 | -0.933 | -1.07 | -0.949 | -1.55 | -0.864
